# Laboratory results taken from PubChem BioAssay (Tox21).
# Records with an inconclusive call do not appear. Active and inactive are the calls of the source. The call rests on the fitted dose curve. Residues, ends and D or L forms follow the SMILES beside them.
# Target: Peroxisome proliferator-activated receptor delta (Homo sapiens) (UniProt Q03181)
# Assay: qHTS assay to identify small molecule agonists of the peroxisome proliferator-activated receptor delta (PPARd) signaling pathway (AID 743212)
# Conditions: HEK293H PPARd-UAS-bla, beta-lactamase FRET ratio, 17 h; series mostly up to 62.6 µM
# From the text: U.S. Tox21 Program National Center for Advancing Translational Sciences [NCATS] NIH Chemical Genomics Center [NCGC] U.S. Environmental Protection Agency [EPA] National Institutes of Environmental Health Sciences [NIEHS] National Toxicology Program [NTP] U.S. Food and Drug Administration [FDA] Tox21 Assay Overview: The peroxisome proliferator-activated receptors (PPARs) are lipid-activated transcription factors of the nuclear receptor superfamily with three distinct subtypes namely PPAR alpha, PPAR delta (PPARd) and PPAR gamma. All these subtypes heterodimerizes with Retinoid X receptor (RXR) and have different physiological functions. […] To identify the compounds that activate PPAR-delta signaling, GeneBLAzer PPAR delta UAS-bla HEK293H cell line (Invitrogen, Carlsbad, CA, USA) containing a beta-lactamase reporter gene under the control of an Upstream Activator Sequence (UAS) was used to screen the Tox21 compound library.
# Tox21 Assay Protocol Summary: PPARd-bla cells were dispensed at 3000 cells/6uL/well in 1536-well black wall/clear bottom plates using a Multidrop Combi (Thermo Fisher Scientific, Waltham, MA) dispenser. After the assay plates were incubated at 37 C and 5% CO2 for 5 h, 23 nL of compounds dissolved in DMSO, positive controls or DMSO only was transferred to the assay plate by a Pintool station (Kalypsys, San Diego, CA). The assay plates were incubated at 37C for 17 h. After 1 uL of LiveBLAzerTM B/G FRET substrate was added using a Bioraptr Flying Reagent Dispenser (FRD) workstation (Beckman Coulter, Indianapolis, IN, USA), the plates were incubated at room temperature for 2 h, and fluorescence intensity was measured by an Envision plate reader (PerkinElmer, Shelton, CT).
# Sequence of Peroxisome proliferator-activated receptor delta (Homo sapiens) (Q03181 whole entry, looked up): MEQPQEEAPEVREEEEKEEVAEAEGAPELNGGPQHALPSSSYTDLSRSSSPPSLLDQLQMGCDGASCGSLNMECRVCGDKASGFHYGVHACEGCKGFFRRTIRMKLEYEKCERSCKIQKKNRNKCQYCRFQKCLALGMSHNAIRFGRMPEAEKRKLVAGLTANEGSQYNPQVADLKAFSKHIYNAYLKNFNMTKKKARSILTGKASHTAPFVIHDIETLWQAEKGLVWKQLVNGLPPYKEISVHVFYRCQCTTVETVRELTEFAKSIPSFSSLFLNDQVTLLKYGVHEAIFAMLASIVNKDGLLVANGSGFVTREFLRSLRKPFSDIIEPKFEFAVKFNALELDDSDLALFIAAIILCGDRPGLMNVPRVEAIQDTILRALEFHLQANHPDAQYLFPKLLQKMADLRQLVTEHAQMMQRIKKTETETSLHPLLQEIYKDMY
row,Compound,outcome
1,O=c1cc[nH]c(=S)[nH]1,inactive
2,C/C=C/c1ccc(OC)cc1,inactive
3,Nc1ccc(C(=O)O)cc1,inactive
4,Nc1ccc(S(=O)(=O)c2ccc(N)cc2)cc1,inactive
5,Nc1ccc(S(=O)(=O)Nc2nccs2)cc1,inactive
6,O=C(O)/C=C\C(=O)O,inactive
7,Cc1ccc(S(=O)(=O)NC(=O)NN2CCCCCC2)cc1,inactive
8,CC(C)[C@@H]1CC[C@@H](C)C[C@H]1O,inactive
9,Cc1ccc(O)cc1,inactive
10,CCCNC(=O)NS(=O)(=O)c1ccc(Cl)cc1,inactive
11,C1N2CN3CN1CN(C2)C3,inactive
12,OCCc1ccccc1,inactive
13,COC(=O)[C@H](Cc1ccccc1)NC(=O)[C@@H](N)CC(=O)O (H-Asp-Phe-OMe),inactive
14,CC(O)CO (stereo not given),inactive
15,C[C@]12C=CC(=O)C=C1CC[C@@H]1[C@@H]2[C@@H](O)C[C@@]2(C)[C@H]1CC[C@]2(O)C(=O)CO,inactive
16,Cc1ccc(C)c(OCCCC(C)(C)C(=O)O)c1,inactive
17,CCCCC(CC)COC(=O)/C=C/c1ccc(OC)cc1 (stereo not given),inactive
18,Cn1c(=O)c2[nH]cnc2n(C)c1=O,inactive
19,Nc1ccc(O)c(C(=O)O)c1,inactive
20,CCCN(CCC)S(=O)(=O)c1ccc(C(=O)O)cc1,inactive

row,Compound,outcome
1,O=C(O)CS,inactive
2,O=C1CN(/N=C/c2ccc([N+](=O)[O-])o2)C(=O)N1,inactive
3,CC(O)CN(CCN(CC(C)O)CC(C)O)CC(C)O (stereo not given),inactive
4,CCCCOC(=O)CC(CC(=O)OCCCC)(OC(C)=O)C(=O)OCCCC,inactive
5,NC(N)=O,inactive
6,O=C(O)CCCCC(=O)O,inactive
7,Oc1ccc(/C=C/c2cc(O)cc(O)c2)cc1,inactive
8,Nc1ccn([C@H]2CC[C@@H](CO)O2)c(=O)n1,inactive
9,COc1ccc2[nH]cc(CCNC(C)=O)c2c1,inactive
10,CC1(C)[C@@H]2CC[C@@]1(C)C(=O)C2,inactive
11,CC(C)(Oc1ccc(C2CC2(Cl)Cl)cc1)C(=O)O (stereo not given),inactive
12,O=C(O)CCC(=O)O,inactive
13,Cn1cc[nH]c1=S,inactive
14,CCCC(O)C(CC)CO (stereo not given),inactive
15,CC(=O)OCC(COC(C)=O)OC(C)=O,inactive
16,CC(=O)NS(=O)(=O)c1ccc(N)cc1,inactive
17,Cc1noc(NS(=O)(=O)c2ccc(N)cc2)c1C,inactive
18,Cc1cn([C@H]2C[C@H](N=[N+]=[N-])[C@@H](CO)O2)c(=O)[nH]c1=O,inactive
19,NC(=O)c1cnccn1,inactive
20,Cc1cc(=O)[nH]c(=S)[nH]1,inactive
